Data: PubChem BioAssay (NCATS)
Inconclusive results are not listed. Active and inactive are the calls of the source. Calls follow the shape of the dose curve; as a rule, active = well fitted curve in the direction sought with a large enough effect; inconclusive = small, poorly fitted or top-dose-only effect, or another doubt; inactive = no such curve, though single readings can be large; an effect the other way counts as inactive or inconclusive.

How the values were obtained:
[1] = qHTS of pediatric cancer cell lines to identify multiple opportunities for drug repurposing: Primary screen for SK-N-SH cells (AID 1347098); also: nearly all actives have a fitted effect of over 65% in size
Method in brief: (§1)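 Cells (500-1,000/well) rested 5 h, then received compounds for 48 h; metabolically active cells were measured by CellTiter-Glo luminescence. Final concentrations spanned up to 46 µM (MIPE, 11-point) or 0.59 nM-46 µM (NPC, 8-point) in primary screens, 11-point in follow-ups.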

[2] = qHTS of pediatric cancer cell lines to identify multiple opportunities for drug repurposing: Primary screen for NB1643 cells (AID 1347099); also: nearly all actives have a fitted effect of over 50% in size
Method in brief: (§2)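 Primary screen of approved and investigational compounds on cells in growth media at 37 degrees C, 5% CO2. MIPE set at 11-point and NPC set at 8-point dilutions; viability scored by ATP-based luminescence at 48 hours.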

[3] = qHTS of pediatric cancer cell lines to identify multiple opportunities for drug repurposing: Primary screen for LAN-5 cells (AID 1347100)
Method in brief: (§3)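 Viability after 48 h compound treatment at 37C, 500-1,000 cells/well, read as ATP luminescence with CellTiter-Glo. Primary screens used 11-point (MIPE, 0.78 nM-46 µM) or 8-point (NPC, 0.59 nM-46 µM) final concentrations; follow-up screens used 11-point dilutions.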

[4] = qHTS of pediatric cancer cell lines to identify multiple opportunities for drug repurposing: Primary screen for Rh18 cells (AID 1347102); also: nearly all actives have a fitted effect of over 65% in size
Method in brief: as §3

[5] = qHTS of pediatric cancer cell lines to identify multiple opportunities for drug repurposing: Primary screen for OHS-50 cells (AID 1347103); also: nearly all actives have a fitted effect of over 40% in size
Method in brief: as §1

[6] = qHTS of pediatric cancer cell lines to identify multiple opportunities for drug repurposing: Primary screen for RD cells (AID 1347104); also: nearly all actives have a fitted effect of over 55% in size
Method in brief: as §2

[7] = qHTS of pediatric cancer cell lines to identify multiple opportunities for drug repurposing: Primary screen for MG 63 (6-TG R) cells (AID 1347105); also: nearly all actives have a fitted effect of over 50% in size
Method in brief: as §2

[8] = qHTS of pediatric cancer cell lines to identify multiple opportunities for drug repurposing: Primary screen for control Hh wild type fibroblast cells (AID 1347106); also: nearly all actives have a fitted effect of over 55% in size
Method in brief: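 Cells (500-1,000/well) in growth media were settled 5 h at 37 degrees C, then given compounds for 48 h. Viability was read as CellTiter-Glo luminescence. Primary runs used MIPE at 11 points (0.78 nM-46 µM) and NPC at 8 points (0.59 nM-46 µM); follow-ups used 11 points.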

[9] = qHTS of pediatric cancer cell lines to identify multiple opportunities for drug repurposing: Primary screen for Rh30 cells (AID 1347107); also: nearly all actives have a fitted effect of over 75% in size
Method in brief: as §3

[10] = qHTS of pediatric cancer cell lines to identify multiple opportunities for drug repurposing: Primary screen for BT-12 cells (AID 1347101); also: nearly all actives have a fitted effect of over 25% in size
Method in brief: as §1

Measured: Potency
Potency is read from the fitted curve at half-maximal effect.

NCc1cccnc1
not listed: [10]
inactive: all other assays above

ClCc1cccc(Cl)c1
not listed: [9] | [10]
inactive: all other assays above

COc1cc(C[C@@H](C)N)c(OC)cc1Br
not listed: [5] | [6]
inactive: all other assays above

CN(C)CCc1c[nH]c2ccccc12
not listed: [5]
inactive: all other assays above

CCOC(C(=O)OCCN(C)C)(c1ccccc1)c1ccccc1
not listed: [5]
inactive: all other assays above

CCN(CC)CCOC(=O)C(C)(c1ccccc1)c1ccccc1
not listed: [5] | [10]
inactive: all other assays above

CCCC(C)C1(CC)C(=O)N=C(S)NC1=O (stereo not given)
not listed: [10]
inactive: all other assays above

COc1cc(N)c(Cl)cc1C(=O)NC1CN2CCC1CC2 (stereo not given)
not listed: [7] | [9] | [10]
inactive: all other assays above

CC(C)=C[C@@H]1[C@@H](C(=O)OCc2coc(Cc3ccccc3)c2)C1(C)C
not listed: [5] | [7] | [9]
inactive: all other assays above

C[C@@H]1CC[C@H]2[C@@H](C)C(=O)O[C@@H]3O[C@@]4(C)CC[C@@H]1[C@]32OO4
not listed: [6] | [10]
inactive: all other assays above

C#C[C@]1(O)C=C[C@H]2[C@@H]3CCC4=CC(=O)CC[C@@H]4[C@H]3CC[C@@]21CC
not listed: [5]
inactive: all other assays above

CC(C)(C)OC(=O)c1ncn2c1[C@@H]1CCCN1C(=O)c1c(Br)cccc1-2
not listed: [10]
inactive: all other assays above

C[C@]12CC[C@H](O)CC1=CC[C@@H]1[C@@H]2CC[C@]2(C)C(=O)CC[C@@H]12
not listed: [5] | [10]
inactive: all other assays above

Cc1ccc([N+](=O)[O-])[c]2c1[O][Hg]2
active: [1] 1090 nM | [2] 596 nM | [4] 1500 nM | [5] 550 nM | [6] 188 nM | [7] 1330 nM | [9] 2110 nM

CCN1CCCC1CNC(=O)C(O)(c1ccccc1)c1ccccc1 (stereo not given)
not listed: [9] | [10]
inactive: all other assays above

COP(=S)(OC)Oc1ccc(Sc2ccc(OP(=S)(OC)OC)cc2)cc1
not listed: [10]
inactive: all other assays above

C[C@H]1CNCCc2ccc(Cl)cc21
inactive: [1] | [2] | [3] | [4] | [6] | [8]

C[C@@H]1O[C@@H](O[C@@H]2C=C3CC[C@@H]4[C@H](CC[C@]5(C)[C@@H](c6ccc(=O)oc6)CC[C@]45O)[C@@]3(C)CC2)[C@H](O)[C@H](O)[C@H]1O
inactive: [9]
active: [1] 68.7 nM | [2] 6.7 nM | [3] 10.6 nM | [10] 3.1 nM | [5] 2.5 nM | [6] 1.5 nM | [7] 1.7 nM | [8] 7.5 nM

O=c1[nH]c2cc(Cl)ccc2n1C1CCNCC1
not listed: [10]
inactive: all other assays above

COc1ccc2[nH]cc(CCN(C(C)C)C(C)C)c2c1
active: [1] 36100 nM
not listed: [5] | [10]
inactive: all other assays above

COCC(=O)N(c1c(C)cccc1C)C(C)C(=O)OC (stereo not given)
not listed: [10]
inactive: all other assays above

Cc1c(Cl)c(=O)oc2cc(OP(=O)(OCCCl)OCCCl)ccc12
not listed: [10]
inactive: all other assays above

C[C@H]1C(=O)O[C@@H]2CCN3CC=C(COC(=O)[C@](C)(O)[C@]1(C)O)[C@H]23
not listed: [3]
inactive: all other assays above

Cc1cccc(Cc2cnc[nH]2)c1C
not listed: [5]
inactive: all other assays above
